The values that follow come from PubChem BioAssay (NCI).

About 83,000 compounds went through this panel and 20% of them were active in at least one assay; those are over-represented in the sample as a whole.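 Testing used 96-well plates and a 48-hour single-concentration exposure. Example: -40 means 40% of the starting cells died.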 A number with no mark means an inactive call. Calls of active or inactive are those of the source. The calls were made as follows: active = growth percent below 10; inactive = the rest.

Holding throughout (assay): NCI-60 one-dose screen, 48 h (100 = growth as untreated, 0 = no growth, -100 = all killed)
Holding throughout (settings): 10 µM unless noted

The subject of test [1] is T-47D breast.
Test [2] relates to BT-549 breast.
The subject of test [3] is MDA-MB-435 melanoma.
Test [4] concerns SW-620 colon.
The subject of test [5] is MCF7 breast.
Test [6] relates to HCT-116 colon.
The test system of test [7] is HCC-2998 colon.
Test [8] concerns KM12 colon.

On to `CC1CN(CC(O)c2ccc(Br)cc2)CCO1` (stereo not drawn), for which the growth in test [1] was 107%; in test [2] it was 106%; in test [3], 121%; in test [4], 109%; in test [5], 105%; in test [6], 108%. In addition, the figures for the growth in test [7] and in test [8] were 103% and 107%, respectively.

For the compound `[N-]=[N+]=NCc1ncc(-c2ccc(C(F)(F)F)cc2)c(NC2CCCCCC2)n1`, the growth is 63.1% [50 µM] in test [1]; 81.9% [50 µM] in test [2]; 61.6% [50 µM] in test [3]; 75.4% [50 µM] in test [4]; 66.2% [50 µM] in test [5]; 40.5% [50 µM] in test [6]. Moreover, the results for the growth in test [7] and in test [8] were 85.8% [50 µM] and 46.8% [50 µM], respectively.

Regarding `CCN(CC)CCNCC(=O)Oc1ccc(/C=C/C(=O)CC(=O)/C=C/c2ccc(OC(=O)CNCCN(CC)CC)c(OC)c2)cc1OC`, the growth in test [1] was 26.6%; in test [2] it was -49.4% (active); in test [3], -30% (active); in test [4], -26.5% (active); in test [5], 11.6%; in test [6], -9.15% (active). In addition, the growth in test [7] was -24.9% (active); in test [8], -19.5% (active).

As for `CC(C)CC1NC(=O)C(CCCN)NC(=O)C(C(C)C)NC(=O)C2CCCN2C(=O)C(Cc2ccccc2)NC(=O)C(CC(C)C)NC(=O)C(CCCN)NC(=O)C(C(C)C)NC(=O)C2CCCN2C(=O)C(Cc2ccccc2)NC1=O` (stereo not drawn), the growth in test [1] is -37.2% (active); in test [2], -77.7% (active); in test [3], -83.6% (active); in test [4] it was -75.6% (active); in test [5], -61.5% (active); in test [6], -92.2% (active). Also, the growth was -36.2% (active) in test [7] and -75% (active) in test [8].

For `CCSCC1CC(O)(c2ccccc2)C(c2ccccc2)C(c2ccc(Cl)cc2)O1` (stereo not drawn), the growth in test [1] is -7.67% (active); in test [2], 1.88% (active); in test [3] it was -17.3% (active); in test [4] it was 1.98% (active); in test [5], 0.0329% (active); in test [6] it was 1.69% (active). For the same compound, the growth in test [7] was 17.9%; in test [8], -31.2% (active).

Turning to `OC(c1ccccc1)C(NCc1ccccc1)c1ccccc1` (stereo not drawn), the growth in test [1] is 91.7%; in test [2], 98.7%; in test [3], 78.9%; in test [4] it was 92.9%; in test [5], 97.1%; in test [6] it was 66.1%. For the same compound, the growth is 105% in test [7] and 102% in test [8].

Consider `O=C(Nc1ccccc1)P(=O)(O)c1ccccc1`, for which the growth in test [1] was 113%; in test [2], 110%; in test [3], 111%; in test [4] it was 101%; in test [5], 96.8%; in test [6] it was 98.1%. Besides, the growth in test [7] was 97.3%; in test [8], 99.8%.

Consider `COc1ccc(/C=C2\CCc3ccccc3C2=O)cc1`, for which the growth in test [1] was 92.5%; in test [2] it was 97.9%; in test [3], 9.53% (active); in test [4] it was 66.9%; in test [5], 85.7%; in test [6], 94.3%. For the same compound, the growth is 80.4% in test [7] and 44.6% in test [8].

For `O=C1NC(=O)/C(=C/c2ccc(Cl)cc2Cl)N1`, the growth is 90.9% in test [1]; 104% in test [2]; 116% in test [3]; 102% in test [4]; 95.3% in test [5]; 114% in test [6]. The figures for the growth in test [7] and in test [8] were 102% and 103%, respectively.

On to `CC[C@@H](c1ccc(O)c(O)c1)[C@@H](CC)c1ccc(O)c(O)c1`, for which the growth was -8.01% (active) in test [1]; 98% in test [2]; 62.9% in test [3]; 5.74% (active) in test [4]; 98.8% in test [5]; 9.12% (active) in test [6]. Further, the growth was 103% in test [7] and 102% in test [8].

Regarding `Clc1ccc2[nH]cc(-c3cncn3CCc3ccccc3)c2c1`, the growth was 13.2% in test [1]; 40.3% in test [2]; 50.9% in test [3]; 72.8% in test [4]; 53.2% in test [5]; 44.1% in test [6]. The results for the growth in test [7] and in test [8] were 89.2% and 72.9%, respectively.

`Clc1ccc2nc(CI)c(CI)nc2c1`: the growth is 85.3% in test [1]; 73.1% in test [2]; 23.8% in test [3]; 25.1% in test [4]; 22.4% in test [5]; 11% in test [6]. For the same compound, the growth in test [7] was 100%; in test [8], 101%.

For the compound `COc1ccc2nc(N/N=C(\C)c3ccccn3)cc(C)c2c1`, the growth is 0.953% (active) in test [1]; -87.8% (active) in test [2]; -94.9% (active) in test [3]; -68% (active) in test [4]; -74.6% (active) in test [5]; -68.7% (active) in test [6]. Besides, the results for the growth in test [7] and in test [8] were -68.3% (active) and -35.7% (active), respectively.

For the compound `COc1ccc(Oc2ccccc2NC(=O)CNC(=O)c2cccc3ccccc23)cc1`, the growth in test [1] is 41.6% [5 µM]; in test [2], 30.9% [5 µM]; in test [3] it was 1.66% [5 µM] (active); in test [4], 25.6% [5 µM]; in test [5], 23.5% [5 µM]; in test [6] it was 10.9% [5 µM]. The growth in test [7] was 33.7% [5 µM]; in test [8], 26.5% [5 µM].

For `COc1ccccc1NC(=O)c1sc2nc3c(cc2c1N)C(=O)CCC3`, the growth in test [1] was 87.3%; in test [2], 63.1%; in test [3], -31.9% (active); in test [4], 60.2%; in test [5] it was 59%; in test [6] it was 75.5%. Besides, the values for the growth in test [7] and in test [8] were 75.5% and 53.4%, respectively.

For `COC(=O)[C@H](Cc1cn(C)cn1)NC(=O)[C@H](C)NC(=O)Nc1cc(C(F)(F)F)cc(C(F)(F)F)c1`, the growth was -58.7% [100 µM] (active) in test [1]; -91.6% [100 µM] (active) in test [2]; -86.7% [100 µM] (active) in test [3]; -27.4% [100 µM] (active) in test [4]; -60% [100 µM] (active) in test [5]; -84.2% [100 µM] (active) in test [6]. Besides, the growth in test [7] was -88.9% [100 µM] (active); in test [8], -70.8% [100 µM] (active).
